beta cell repl = inducers of MIN6 beta-cell proliferation, primary screen, ATP luminescence, uHTS. MIN6 cells proliferation, ATPlite luminescence, 48 h; cells starved in 0.2% serum; 100% = growth in 10% serum. proliferation, % at 10 µM. 330,000 tested, 0.29% active;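 active = compounds whose signal lies at least 3.5 SD above the mean of all wells on their plate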;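 also: 0% = DMSO-treated cells in low-serum medium and 100% = 10% serum control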
PREPL inh = PREPL enzyme inhibitors, primary screen, biochemical, fluorescence polarization. inhibition, % at 5.96 µM. recombinant PREPL, fluorescence polarization activity-based probe. 320,000 tested, 0.68% active. Prolyl endopeptidase-like (Homo sapiens), Q4J6C6;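 also: 0% = enzyme with DMSO and 100% = wells lacking enzyme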
Target sequence (Q4J6C6 whole entry, looked up): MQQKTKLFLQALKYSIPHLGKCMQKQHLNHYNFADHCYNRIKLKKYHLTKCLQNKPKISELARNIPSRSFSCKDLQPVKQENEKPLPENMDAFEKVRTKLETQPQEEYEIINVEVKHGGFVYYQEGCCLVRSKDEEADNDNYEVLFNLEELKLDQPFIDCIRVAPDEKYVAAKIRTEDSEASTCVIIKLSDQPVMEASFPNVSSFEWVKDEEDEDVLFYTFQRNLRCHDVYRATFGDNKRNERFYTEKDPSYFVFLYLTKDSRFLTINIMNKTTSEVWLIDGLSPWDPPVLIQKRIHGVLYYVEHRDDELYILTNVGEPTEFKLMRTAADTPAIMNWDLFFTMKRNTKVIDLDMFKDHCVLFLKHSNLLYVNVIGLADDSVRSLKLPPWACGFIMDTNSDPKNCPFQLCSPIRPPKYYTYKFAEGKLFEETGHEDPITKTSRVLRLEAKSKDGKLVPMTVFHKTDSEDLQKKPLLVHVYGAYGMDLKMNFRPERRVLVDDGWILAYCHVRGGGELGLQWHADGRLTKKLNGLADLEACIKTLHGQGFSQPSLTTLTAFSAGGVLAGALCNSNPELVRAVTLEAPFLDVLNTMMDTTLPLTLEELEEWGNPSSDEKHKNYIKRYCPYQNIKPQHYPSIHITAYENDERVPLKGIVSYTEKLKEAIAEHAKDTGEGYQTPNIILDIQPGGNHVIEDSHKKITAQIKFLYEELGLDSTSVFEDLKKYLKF
UBC13 inh = UBC13 polyubiquitin chain formation inhibitors, primary screen, biochemical, TR-FRET, uHTS | inhibition, % at 20 µM | 330,000 tested, 0.47% active; in the data active = inhibition above about 45%, passing the limit was not always enough
RAD54 branch = inhibitors of human RAD54 branch migration, primary screen, biochemical, fluorescence, single point; DNA repair and recombination protein RAD54-like (Homo sapiens), Q92698; RAD54 Holliday junction branch migration, FAM/BHQ fluorescence; inhibition, % at 10.4 µM; 360,000 tested, 0.14% active; AID 602329, 2012;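 active = mean normalized replicate activity at least 40 and at least half of replicates scoring 40 or more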;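 also: 0% = median of neutral control wells and 100% = median of positive control wells; inhibitors cause a drop in the FAM fluorescence signal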
RAD52 inh = RAD52 DNA annealing inhibitors, primary screen, biochemical, FRET, single point, set 2. DNA repair protein RAD52 homolog (Homo sapiens), P43351. recombinant RAD52 DNA annealing, FRET fluorescence. inhibition, % at 18.7 µM. 360,000 tested, 0.46% active;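 active = every replicate showing at least 50% inhibition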
FID counter = compounds displacing fluorescent DNA intercalator, primary screen, artefact control for HCV NS3 helicase inhibitor project, biochemical, FID fluorescence; 290,000 tested, 0.17% active; inhibition, % at 7.9 µM; DNA fluorescent intercalator displacement; in the data active = inhibition above about 37%;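 also: 0% = vehicle and 100% = reference compound; higher means more ethidium bromide displaced from hairpin DNA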
PREPL inh cf = human PREPL enzyme inhibitors, confirmation, biochemical, fluorescence polarization. 2,000 tested, 67% active. shares compounds with PREPL inh. AID 2803, 2010. recombinant PREPL, fluorescence polarization activity probe. inhibition, % at 5.96 µM;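 also: 0% = protein with DMSO and 100% = wells lacking protein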
Active calls of the source: *; i = inactive; u = inconclusive; x = no result given. Sampled rows, rich in hits. Any-hit rate of the full collection: about 1.3%. Rule as the data show it, unless noted: active = inhibition above about 43%; inactive = the rest.

SMILES	beta cell repl	PREPL inh	UBC13 inh	RAD54 branch	RAD52 inh	FID counter	PREPL inh cf
Cc1ccc(C(=O)NNC(=O)C2CCN(S(=O)(=O)c3ccc(Cl)cc3)CC2)cc1	-2	-3	40	3	-17	-14	x
CCCNC(=O)C[C@@H]1CC[C@H]2[C@H](COc3ccc(NC(=O)c4cccc(F)c4)cc3C(=O)N2C)O1	x	x	x	1	-2	x	x
O=c1c(O)cccc2cc(O)c(O)c(O)c12	-4	63*	42	x	3	-5	37
c1ccc(CCNc2nc(-c3ccncc3)cs2)cc1	-2	15	5	2	-16	-13	x
CC1CCCCN1CCCNC(=O)C1CCN(c2nnc(-n3cccc3)s2)CC1 (stereo not given)	4	34	21	-1	47	0	x
C#CCOCCOCCOCCNc1nc(N2CCN(C(=O)CCCCCCCCCCNC(=O)[C@H]([C@@H](C)CC)n3cc(CCCCCN)nn3)CC2)nc(N2CCN(C(=O)CCCCCCCCCCNC(=O)[C@@H]([C@H](C)O)n3cc(C)nn3)CC2)n1	-8	46*	118*	-8	x	x	33
CC(=O)N(C)C[C@@H]1Oc2ncc(C#CCC3CCCC3)cc2C(=O)N([C@H](C)CO)C[C@H]1C	x	x	x	-21	15	x	x
C[C@H](CO)N1C[C@H](C)[C@H](CN(C)CC2CCCCC2)Oc2ccc(NS(=O)(=O)c3cn(C)cn3)cc2C1=O	x	x	x	-3	-6	x	x
CCOC(=O)c1c(-c2ccccc2)csc1NC(=O)CCN1C(=O)c2ccccc2C1=O	0	-1	4	-9	-15	6	x
c1ccc(C[C@H]2CN=C(Nc3ccccc3)N2CCC2CCCC2)cc1	-8	41	40	13	10	x	x
CCOC(=O)c1cnc2ccc(C(=O)OC)cc2c1Nc1ccc(C(=O)O)cc1	2	-3	-1	x	-17	-3	x
Cn1cc(Br)c(C(=O)NNC(=O)c2ccc(Br)cc2)n1	x	-7	x	x	-8	0	x
CC=Cc1ccc2n(c1=O)C[C@H]1[C@H](CO)[C@@H](C(=O)N[C@@H](C)c3ccccc3)[C@@H]2N1Cc1ccccc1 (mixture of isomers)	x	x	x	x	-3	x	x
CNC[C@@H]1Oc2cc(-c3ccncc3)ccc2S(=O)(=O)N([C@H](C)CO)C[C@H]1C	x	x	x	-1	-12	x	x
C[C@H](CO)N1C[C@H](C)[C@H](CN(C)C(=O)Cc2ccccn2)Oc2cc(C#Cc3ccccc3)ccc2S1(=O)=O	x	x	x	5	-27	x	x
CN1C(=O)c2cc(NC(=O)Nc3ccccc3F)ccc2OC[C@H]2O[C@@H](CC(=O)NCCc3ccncc3)CC[C@@H]21	x	x	x	-1	x	x	x
CCCN1C[C@H](C)[C@H](OC)CN(C)C(=O)c2cc(NC(=O)CC(F)(F)F)ccc2OC[C@@H]1C	x	x	x	x	-3	x	x
CN(C)CCN(C(=O)c1ccc(C(=O)c2ccccc2)cc1)c1nc2cc3c(cc2s1)OCO3	0	13	5	5	-6	7	x
CCC(=O)N1CCN(c2ccc(NC(=O)COc3ccc(C)cc3C)cc2)CC1	2	42	3	3	-6	-52	x
Fc1ccc(CNc2ccc(N3CCN(Cc4ccccc4)CC3)cc2)cc1	-4	46*	-3	-8	-10	12	40
Cc1ccc(N(C(=O)c2snc(C(N)=O)c2N)C(C(=O)NC2CCCC2)c2ccncc2)cc1 (stereo not given)	2	6	28	1	-8	-23	x
COc1ccc(COC(=O)Nc2cc3c(C(F)(F)F)nn(C)c3s2)cc1	-3	45*	2	-3	x	-13	36
CCOC(=O)c1ccc2ncc(C(=O)OCC)c(Nc3ccc(N4CCOCC4)cc3)c2c1	-3	45*	-7	x	-3	-2	42
O=S(=O)(Nc1cc2nc3ccccc3nc2n1Cc1ccccc1)c1ccc(Cl)cc1	x	50*	x	x	-74	-7	42
Cc1ccc(-c2ccc3c(c2)O[C@@H](CN(C)CC2CCCC2)[C@H](C)CN([C@@H](C)CO)S3(=O)=O)cc1	x	x	x	-6	-20	x	x
SMILES	beta cell repl	PREPL inh	UBC13 inh	RAD54 branch	RAD52 inh	FID counter	PREPL inh cf
COc1ccc2c(/C=N/Nc3ccc(C(=O)O)cc3)c[nH]c2c1	-2	56*	-20	-29	-115	-19	10
CCN1CCN(C(=O)C(C)Nc2ccc(OC)cc2OC)CC1 (stereo not given)	-2	50*	8	12	-41	5	46*
Cc1ccc(S(=O)(=O)Nc2cccc3c2O[C@H](CN(C)S(=O)(=O)c2ccc(C)cc2)[C@@H](C)CN([C@H](C)CO)C3=O)cc1	x	x	x	-4	-5	x	x
CCC(=O)Nc1ccc2c(c1)OC[C@@H](C)N(Cc1cccnc1)C[C@@H](C)[C@@H](OC)CN(C)C2=O	x	x	x	2	-22	x	x
c1ccc(C(c2nnnn2Cc2ccco2)N2CCN(c3nc4ccccc4s3)CC2)cc1 (stereo not given)	-4	44*	1	1	x	-10	41
O=C(Cc1ccc(Cl)cc1)Nc1ccc(N2CCN(C(=O)c3ccco3)CC2)c(Cl)c1	-6	54*	-10	-2	x	-24	47*
C[C@@H]1CN([C@H](C)CO)C(=O)c2cc(NC(=O)NC3CCCCC3)ccc2O[C@H]1CN(C)Cc1ccc(C(=O)O)cc1	x	x	x	-1	5	x	x
CN(C)c1ccc(C2C=C(c3ccc(Cl)cc3OC(F)F)Nc3ncnn32)cc1 (stereo not given)	-5	56*	8	-10	x	x	49*
COc1ccc(C[C@H]2CN3C(=NC[C@@H]3Cc3ccccc3)N2C[C@H](C)NC(=O)CCC2CCCCC2)cc1	-7	x	17	x	x	x	x
Nc1ccc(N2CCN(C(=O)c3ccco3)CC2)cc1	-4	63*	-1	-3	x	-5	44*
O=C(NCCCN1CCN(Cc2ccccc2)CC1)C1CCN(c2nnc(-n3cccc3)s2)CC1	-4	44*	33	-14	x	11	32
CCN1CCN(c2cc(C)c3cc(NC(=O)CCC(=O)N4CCN(c5ccccc5)CC4)ccc3n2)CC1	-6	49*	5	7	19	17	47*
O=c1[nH]c2ccc(NCc3ccccc3OCc3ccc(Cl)cc3)cc2[nH]1	-3	72*	4	14	-11	-5	73*
C#CCOCCOCCOCCNc1nc(N2CCN(C(=O)CCCCCCCCCCNC(=O)Cn3cc(CCCCCN)nn3)CC2)nc(N2CCN(C(=O)CCCCCCCCCCNC(=O)[C@H](CO)n3cc(CCCCCN)nn3)CC2)n1	-2	68*	117*	u	x	x	60*
COc1cc(/C=N/Nc2nc3c(c(=O)n(C)c(=O)n3C)n2Cc2ccccc2)ccc1OC(=O)c1ccco1	-4	80*	-6	-1	-3	-2	89*
